Assays:
Conditions in all cases: concentration: 1 μM, replicates: in singlicate; n = 1
PIP5K2C = system: T1, PIP5K2C
T1 construct: gene PIP4K2C

PKAC-alpha = system: T2, PKAC-alpha
T2 construct: gene PRKACA

PKAC-beta = system: T3, PKAC-beta
T3 construct: gene PRKACB

PKMYT1 = system: PKMYT1
PKN1 = system: PKN1
PKN2 = system: PKN2
PLK1 = system: PLK1
PLK2 = system: PLK2
PLK3 = system: PLK3
PLK4 = system: PLK4
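Note: KINOMEscan kinase panel screen.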

SMILES | %Inh (PIP5K2C) | %Inh (PKAC-alpha) | %Inh (PKAC-beta) | %Inh (PKMYT1) | %Inh (PKN1) | %Inh (PKN2) | %Inh (PLK1) | %Inh (PLK2) | %Inh (PLK3) | %Inh (PLK4)
CNc1nccc(-c2c(-c3ccc(F)cc3)ncn2C2CCN(C)CC2)n1 [SB-222903] | 90% | 1% | 17% | 0% | 0% | 0% | 0% | 0% | 4% | 0%
O=C(Nc1ccccc1)Nc1ccc(Oc2ccc3nccn3n2)cc1 | 25% | 0% | 55% | 8% | 6% | 4% | 3% | 0% | 15% | 0%
CN1c2ccc(-c3ccc(C(=O)NCCO)cc3)cc2-c2[nH]ncc2S1(=O)=O | 76% | 33% | 55% | 16% | 0% | 30% | 21% | 17% | 0% | 25%
Clc1cccc(-c2nc(Nc3ccncc3)c3ccccc3n2)c1 [GW873004] | 49% | 2% | 60% | 0% | 0% | 20% | 17% | 0% | 0% | 0%
Nc1nc(-c2cccnc2)c(-c2ccnc3ccccc23)s1 [GW684083] | 51% | 0% | 0% | 0% | 0% | 0% | 0% | 0% | 0% | 0%
